According to publication PMC5540273 (PLoS ONE, 2017):
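Also: KINOMEscan kinase panel screen.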

These compounds were tested on T1, p38-beta. Details: concentration: 1 μM, replicates: in singlicate; n = 1.
T1 construct: gene MAPK11
For `Nc1nc(-c2cccnc2)c(-c2ccnc3ccccc23)s1` [GW684083], the “%Inh” value was 0%. In the case of `Fc1cccc(COc2ccc(Nc3ncnc4cc[nH]c34)cc2Cl)c1`, the “%Inh” value is reported as 13%. With `N#Cc1ccc(Oc2ccc(Nc3ncnc4cc[nH]c34)cc2Cl)cc1` the “%Inh” value was 14%. In the case of `Cc1cccc(-c2nc(Nc3ccc4[nH]nnc4c3)c3ccccc3n2)n1` [GW867587], the “%Inh” value is reported as 0%. `FC(F)(F)c1cc(Nc2nccc(-c3c(-c4ccc(Cl)cc4)nn4ncccc34)n2)ccc1Cl` [GW829351] was tested, and the “%Inh” value was 0%. `O=C(CCO)NCCn1ccc2ncnc(Nc3ccc(Oc4cccc(C(F)(F)F)c4)c(Cl)c3)c21` was tested, and the “%Inh” value was 0%. For `Cn1ccc2ncnc(Nc3ccc(Oc4cccc(Cl)c4)c(Cl)c3)c21`, the “%Inh” value was 22%. For `COc1cc2c(Nc3cccc(NC(=O)c4ccccc4)c3)ncnc2cc1OCCCN1CCOCC1` [GSK223810], the “%Inh” value was 89%. For `Cl.Cl.c1ccc(-c2cc3ccncc3cc2OC2CCNCC2)cc1` [GSK1122999], the “%Inh” value was 0%. `CCC(CC)(CC)n1cnc2c(N)ncnc21` [SKF-97620] was tested, and the “%Inh” value was 8%. `FC(F)(F)c1ccc(-c2cc(-c3c[nH]nc3-c3ccccn3)ccn2)cc1` [GW599550] was tested, and the “%Inh” value was 0%. `COc1ccc(Nc2nccc(N3CCC(NC(=O)c4cccc(NC(C)=O)c4)C3)n2)cc1` (centres unmarked) [GSK1379732] was tested, and the “%Inh” value was 0%. `Cl.c1ccc(Cn2ccc3cc(Nc4ncnc5ccccc45)ccc32)cc1` [GW275568] was tested, and the “%Inh” value was 0%. With `CCc1nc(-c2cccc(C)c2)c(-c2ccnc(NC(=O)c3ccccc3)c2)s1` the “%Inh” value was 68%. With `COc1ccc(-c2oc3ncnc(N)c3c2-c2ccc(OC)cc2)cc1` [SB-589132] the “%Inh” value was 0%. With `Cl.c1ccc(Cn2ncc3cc(Nc4ncnc5ccccc45)ccc32)cc1` [GW273749] the “%Inh” value was 0%. For `Oc1ccc2ncnc(Nc3ccc(OCc4ccccc4)cc3)c2c1` [GI262866], the “%Inh” value was 0%. `Nc1nccc2scc(-c3ccc4c(c3)CCN4C(=O)Cc3cc(F)ccc3F)c12` [GSK2587663] was tested, and the “%Inh” value was 0%. `CSc1ccc(NC2=C(c3ccccc3Cl)C(=O)NC2=O)cc1` [SB-342411] was tested, and the “%Inh” value was 0%. With `Clc1cc(Nc2ncnc3cc[nH]c23)ccc1OCc1ccccn1` the “%Inh” value was 26%. For `NC(=O)c1sc(-n2cnc3ccccc32)cc1OCc1ccccc1F` [GSK1024306], the “%Inh” value was 1%. `COC(=O)c1c(-c2ccccc2)c2cc(Cl)ccc2c(=O)n1Cc1ccc(S(C)(=O)=O)cc1` was tested, and the “%Inh” value was 0%. For `Cn1cc(-c2ccc3c(c2)CCN3C(=O)Cc2cccc(C(F)(F)F)c2)c2c(N)ncnc21` [GSK2606414], the “%Inh” value was 0%. For `Nc1nc(-c2ccc3c(N)n[nH]c3c2)cc(N2CCCCC2)n1` [GSK2228768], the “%Inh” value was 0%.

These compounds were tested on p38-delta. Details: concentration: 1 μM, replicates: in singlicate; n = 1.
`Cl.Cn1ccc(-c2cccc(Nc3ccnc4cc(-c5nccs5)ccc34)c2)n1` [GW525701] was tested, and the “%Inh” value was 23%. For `CNc1nccc(-c2c(-c3ccc(F)cc3)ncn2C2CCN(C)CC2)n1` [SB-222903], the “%Inh” value was 9%. In the case of `CC(C)(C)OC(=O)NC1CCCN(c2cc(-c3ccc4c(N)n[nH]c4c3)nc(N)n2)C1` (centres unmarked) [GSK2286096], the “%Inh” value is reported as 47%. With `Clc1cccc(-c2nc(Nc3ccncc3)c3ccccc3n2)c1` [GW873004] the “%Inh” value was 17%. For `O=C(Nc1n[nH]c2nc(-c3ccco3)c(Br)cc12)c1ccc(CN2CCCC2)cc1.O=C(O)[C@H](O)[C@@H](O)C(=O)O` [SB-742352], the “%Inh” value was 0%. `FC(F)(F)c1ccc(-c2nn3ncccc3c2-c2ccnc(Nc3cccc(C(F)(F)F)c3)n2)cc1` [GW828205] was tested, and the “%Inh” value was 3%. `CC(C)N1CCC(n2cnc(-c3ccc(F)cc3)c2-c2ccnc(N)n2)CC1` [SB-223132] was tested, and the “%Inh” value was 0%. With `Cn1ccc2ncnc(Oc3ccc(NC(=O)Nc4cccnc4)c(Cl)c3)c21` the “%Inh” value was 0%. In the case of `Cc1ccc(NC(=O)c2cccc(C#N)c2)cc1-c1ccc(C(=O)Nc2ccncc2)cc1` [GSK1398463], the “%Inh” value is reported as 48%. `O=C(c1ccc(-c2cc(-c3c[nH]nc3-c3ccccn3)ccn2)cc1)N1CCCC1` [GW792479] was tested, and the “%Inh” value was 0%. For `Cc1cc(N2CCC(NS(=O)(=O)c3ccc(F)cc3)CC2)nc(Nc2cccc(C#N)c2)n1.O=C(O)C(F)(F)F` [GSK1653537], the “%Inh” value was 8%. `O=C(Nc1ccccc1)Nc1ccc(Oc2ccc3nccn3n2)cc1` was tested, and the “%Inh” value was 2%. For `Nc1nc(-c2cccnc2)c(-c2ccnc3ccccc23)s1` [GW684083], the “%Inh” value was 27%. For `Fc1cccc(COc2ccc(Nc3ncnc4cc[nH]c34)cc2Cl)c1`, the “%Inh” value was 28%. `N#Cc1ccc(Oc2ccc(Nc3ncnc4cc[nH]c34)cc2Cl)cc1` was tested, and the “%Inh” value was 3%. `Cc1cccc(-c2nc(Nc3ccc4[nH]nnc4c3)c3ccccc3n2)n1` [GW867587] was tested, and the “%Inh” value was 0%. In the case of `FC(F)(F)c1cc(Nc2nccc(-c3c(-c4ccc(Cl)cc4)nn4ncccc34)n2)ccc1Cl` [GW829351], the “%Inh” value is reported as 0%. For `O=C(CCO)NCCn1ccc2ncnc(Nc3ccc(Oc4cccc(C(F)(F)F)c4)c(Cl)c3)c21`, the “%Inh” value was 10%. With `Cn1ccc2ncnc(Nc3ccc(Oc4cccc(Cl)c4)c(Cl)c3)c21` the “%Inh” value was 40%. With `COc1cc2c(Nc3cccc(NC(=O)c4ccccc4)c3)ncnc2cc1OCCCN1CCOCC1` [GSK223810] the “%Inh” value was 0%. With `Cl.Cl.c1ccc(-c2cc3ccncc3cc2OC2CCNCC2)cc1` [GSK1122999] the “%Inh” value was 44%. `CCC(CC)(CC)n1cnc2c(N)ncnc21` [SKF-97620] was tested, and the “%Inh” value was 0%. With `FC(F)(F)c1ccc(-c2cc(-c3c[nH]nc3-c3ccccn3)ccn2)cc1` [GW599550] the “%Inh” value was 50%. `COc1ccc(Nc2nccc(N3CCC(NC(=O)c4cccc(NC(C)=O)c4)C3)n2)cc1` (centres unmarked) [GSK1379732] was tested, and the “%Inh” value was 22%. For `Cl.c1ccc(Cn2ccc3cc(Nc4ncnc5ccccc45)ccc32)cc1` [GW275568], the “%Inh” value was 30%. `COc1ccc(-c2oc3ncnc(N)c3c2-c2ccc(OC)cc2)cc1` [SB-589132] was tested, and the “%Inh” value was 42%. With `Cl.c1ccc(Cn2ncc3cc(Nc4ncnc5ccccc45)ccc32)cc1` [GW273749] the “%Inh” value was 39%. `Oc1ccc2ncnc(Nc3ccc(OCc4ccccc4)cc3)c2c1` [GI262866] was tested, and the “%Inh” value was 36%. With `Nc1nccc2scc(-c3ccc4c(c3)CCN4C(=O)Cc3cc(F)ccc3F)c12` [GSK2587663] the “%Inh” value was 39%. For `CSc1ccc(NC2=C(c3ccccc3Cl)C(=O)NC2=O)cc1` [SB-342411], the “%Inh” value was 0%. With `Clc1cc(Nc2ncnc3cc[nH]c23)ccc1OCc1ccccn1` the “%Inh” value was 37%. `NC(=O)c1sc(-n2cnc3ccccc32)cc1OCc1ccccc1F` [GSK1024306] was tested, and the “%Inh” value was 0%. With `COC(=O)c1c(-c2ccccc2)c2cc(Cl)ccc2c(=O)n1Cc1ccc(S(C)(=O)=O)cc1` the “%Inh” value was 21%. `Cn1cc(-c2ccc3c(c2)CCN3C(=O)Cc2cccc(C(F)(F)F)c2)c2c(N)ncnc21` [GSK2606414] was tested, and the “%Inh” value was 20%. For `Nc1nc(-c2ccc3c(N)n[nH]c3c2)cc(N2CCCCC2)n1` [GSK2228768], the “%Inh” value was 19%.
